Assay outcomes (PubChem BioAssay)
ERb coact inh: ER-beta (human) coactivator binding inhibition | TR-FRET ER-beta LBD / SRC1-Cy5 peptide binding; receptor agonist-loaded with 1 µM estradiol | inhibition, % at 25.6 µM | 86,000 tested, 1.3% active | AID 633;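 active means compounds whose percent inhibition of the receptor-coactivator binding signal exceeds about 50% in the single-dose screen, limit read from the data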;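 further: 0% = receptor plus peptide wells without compound and 100% = peptide-only wells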
ERa SRC1 inh: ER-alpha (human) coactivator binding inhibition; 86,000 tested, 1.7% active; TR-FRET ER-alpha LBD / SRC-1 peptide, estradiol-bound; inhibition, % at 25.6 µM; in the data active means inhibition above about 50%;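 further: 0% = receptor plus peptide control and 100% = peptide only without receptor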
FAK inh: blocks human focal adhesion kinase activity. Q05397. biochemical FAK kinase activity assay. inhibition, %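 (tested at 7 µM)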. 97,000 tested, 0.84% active. AID 727;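 further: 0% = DMSO and 100% = reference compound high control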
ERa SRC1 pot: ER-alpha (human) coactivator binding potentiation. P03372. TR-FRET ERalpha-LBD/SRC-Cy5 coactivator binding, 2 h; 100 = basal binding, no effect. coactivator binding (% of control), % at 25.6 µM. 86,000 tested, 1.3% active; in the data active means activity above about 200%;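 further: binding measured in presence of low estradiol as agonist stimulus; 0% = peptide alone without receptor and 100% = receptor with peptide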
FAK inh confirm: confirmation of human focal adhesion kinase (FAK) inhibitors; shares compounds with FAK inh; FAK kinase biochemical inhibition assay; inhibition, % at 7 µM; 750 tested, 28% active; AID 794
Numbers without * were called inactive; nt = no result shown; [ ] = dose if it differs, or a comment. Sampled rows, rich in hits. Any-hit rate of the full collection: about 3.2%. Unless noted, no stated cut-off is given here; in the data, active means inhibition above about 19%; inactive means the rest.

SMILES | ERb coact inh | ERa SRC1 inh | FAK inh | ERa SRC1 pot | FAK inh confirm
NC(=O)C1(NC(=O)[C@@H]2CC3(CC(c4cccc(NC(=O)[C@@H]5CCC(=O)N5)c4)=NO3)CN2C(=O)c2cnccn2)CC1 (some centres not stated) | nt | nt | -2 | nt | nt
CC(C)c1nnc(NC(=O)c2c(O)c3cccc4c3n(c2=O)CC4)s1 | 5 | 3 | nt | 111 | nt
Cc1cc(C)n(-c2ncnc3sc4c(c23)CCCC4)n1 | 5 | -3 | -2 | 103 | nt
Cc1ccc2c(n1)sc1c(N)ncnc12 | 5 | 45 | 49* | 131 | 18
COc1ccc(-c2nnc(Nc3nc4c(OC)cccc4s3)o2)cc1 | 73*[fluorescence artefact?] | 77*[fluorescence artefact?] | 56* | 96 | 27*
Cc1nc(C)c(C(=O)C2=C(O)C(=O)N(CCCn3ccnc3)C2c2ccc(Cl)cc2)s1 (configuration not stated) | -4 | 7 | -9 | 127 | nt
COc1c2ccc(C(=O)NCCCCc3ccccc3)cc2nn1C | nt | nt | -2 | nt | nt
Cc1ccc2c(CC(=O)OCc3cc(=O)n4c(n3)sc3ccccc34)coc2c1 | nt | nt | 23* | nt | 0
O=C(CSc1ccc2nnc(-c3ccc(F)cc3)n2n1)N1CCCCC1 | -9 | -7 | nt | 100 | nt
Cc1cc(NC(=O)Cc2cccs2)no1 | 89*[fluorescence artefact?] | 97*[fluorescence artefact?] | 40* | 17 | 28*
Cn1c(SCc2ccon2)nc2ccccc2c1=O | -1 | 7 | 23* | 113 | 6
Cc1cccc(C)c1NS(=O)(=O)c1c(C)[nH]c(=O)[nH]c1=O | 5 | -1 | 1 | 111 | nt
CN(CC(=O)NCCN1CCN(c2ccccc2)CC1)S(=O)(=O)c1ccc2c(c1)CCC(=O)N2 | 5 | 1 | -2 | 104 | nt
CCn1c2ccccc2c2nnc(SCC(=O)Nc3cc(C)on3)nc21 | 30 | 20 | -3 | 136 | nt
c1ccc2c(c1)nc(N1CCOCC1)c1c3ccccc3[nH]c21 | -3 | -1 | 31* | 87 | 14
CCOC(=O)N1CCN(S(=O)(=O)c2ccc(C(=O)Nc3nc4ccc(F)cc4s3)cc2)CC1 | 5 | -5 | -6 | 377* | nt
CCCCN1CC(O)=C(c2nc(-c3ccc(Cl)cc3)cs2)C1=N | 38 | 64*[fluorescence artefact?] | 32* | 256*[fluorescence artefact?] | 12
COc1ccc2c(c1)CC/C(=C\c1ccc(OC)c(Cn3cccn3)c1)C2=O | 5 | 7 | 0 | 113 | nt
CCOC(=O)c1cnc2ccc(C)cc2c1Nc1ccc(N2CCOCC2)cc1 | nt | nt | 51* | nt | 22*
CNCc1ccccc1OCC(=O)Nc1ccccc1OC | -14 | -3 | -2 | 106 | nt
CCOc1cc(C)c(-c2onc(C(F)(F)F)c2-c2csc(C)n2)c(O)c1 | -13 | -8 | -5 | 93 | nt
Cc1c(NC(=O)CCN2C(=O)c3ccccc3C2=O)c(=O)n(-c2ccccc2)n1C | -8 | -9 | 2 | 115 | nt
CS(=O)(=O)N(CC(=O)N1CCOCC1)Cc1ccccc1 | 38 | -4 | 35* | 102 | 1
CCCC(=Nc1ccc(N)cc1)C1=C(O)C(C(=O)OC)C(C)(C)CC1=O (configuration not stated) | 66*[fluorescence artefact?] | -3 | -1 | 97 | nt
COc1ccc(N(CC(=O)NCc2ccco2)S(C)(=O)=O)cc1OC | 0 | -5 | -2 | 107 | nt
SMILES | ERb coact inh | ERa SRC1 inh | FAK inh | ERa SRC1 pot | FAK inh confirm
O=C(c1ccc(S(=O)(=O)Nc2ccc(F)cc2)cc1)N1CCN(C(=O)c2ccco2)CC1 | -8 | -2 | 27* | 98 | -1
CC1=C([N+](=O)[O-])C(c2ccccc2)C2=C(N1)c1ccccc1C2=O (configuration not stated) | nt | nt | 25* | nt | 15
Cn1c(=O)cc(SCC(=O)NCc2cccnc2)c2ccccc21 | -16 | -3 | -5 | 113 | nt
COc1ccccc1-n1cnnc1SCC(=O)Nc1cc(C(C)(C)C)nn1-c1ccccc1 | 6 | 4 | 6 | 121 | nt
O=C(Nc1ccc(F)cc1)Nc1nnc(-c2ccncc2)s1 | nt | nt | 30* | nt | 7
CC(=O)c1c(C)[nH]c(C(=O)COc2ccc(C#N)cc2)c1C | 12 | 63* | -2 | 42 | nt
Cc1ccc(NC(=O)CSc2nnc(-c3ccco3)c(-c3ccco3)n2)cc1 | 74*[fluorescence artefact?] | 81*[fluorescence artefact?] | 19* | 43 | 1
O=c1oc2ccccc2n1CCn1c2ccccc2c2nc3ccccc3nc21 | 49 | 77* | 30* | 146 | 46*
Cc1cccc(C)c1NC(=O)CSc1nnc(-c2ccco2)c(-c2ccco2)n1 | 83*[fluorescence artefact?] | 84*[fluorescence artefact?] | 35* | 11 | 10
CC(C(=O)NC1CCCC1)N(C(=O)c1snc(C(N)=O)c1N)c1ccc2c(c1)OCCO2 (configuration not stated) | 9 | 5 | 21* | 91 | 4
COCCNC(=O)c1ccc2c(=O)n(Cc3ccco3)c(SCC(=O)NC3CCCCC3)nc2c1 | 2 | 7 | 33* | 107 | 1
O=C(COC(=O)c1n[nH]c2ccccc12)NC(=O)NC12CC3CC(CC(C3)C1)C2 | 23 | 27 | -3 | 145 | nt
